# According to PubChem BioAssay AID743279 (National Center for Advancing Translational Sciences (NCATS), 2014):
# The campaign covered roughly 360,000 compounds. About 17,000 (4.7%) were called active. Inconclusive results (about 5%) are left out. Rule as the data show it: active = activity change below about -50%; inconclusive = mostly about -30% to -49%; inactive = weaker than that. Only a selection was taken, and actives are over-represented in it overall.
# Assay: qHTS for Inhibitors of Inflammasome Signaling: IL-1-beta AlphaLISA Primary Screen
# Conditions: THP-1 LPS/ATP IL-1B secretion, 16 h; at 57.5 µM, active compounds read low
# Procedure, shortened: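 Secreted IL-1B measured by AlphaLISA bead assay after 16 h compound exposure of THP-1 cells; compounds (final up to 57.5 uM) added 1 h before LPS (250 ng/mL) and ATP (1.25 mM) stimulation; lower signal means less secretion.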
# % is scaled to controls: 0 for no effect and ±100 for the full control effect.
row,Structure (SMILES),activity change
1,O=C(Cc1ccc([N+](=O)[O-])cc1)NCCS(=O)(=O)N1CCN(c2ccccc2)CC1,16.3% (inactive)
2,N#CCCN(C(=O)Nc1ccc(Cl)c(Cl)c1)C1CCCCC1,-24.2% (inactive)
3,O=C(NCc1ccccc1Cl)c1csc([C@@H]2O[C@H](CO)[C@@H](O)[C@H]2O)n1,6.54% (inactive)
4,Cc1cccc(CN2CCN(C3CN(Cc4cn(Cc5cc(C)cc(C)c5)nn4)S(=O)(=O)C3)CC2)c1 (stereo unspecified),-18.8% (inactive)
5,Nc1nnc(SCCN2C(=O)c3ccccc3S2(=O)=O)s1,10.6% (inactive)
6,CS(=O)(=O)Nc1cccc(-c2cn3ccccc3n2)c1,-14% (inactive)
7,COc1ccc(-c2cc(C3CCN(c4ncccc4[N+](=O)[O-])CC3)[nH]n2)cc1,-28.8% (inactive)
8,Fc1ccccc1COc1ccccc1CNCc1ccncc1,-61.1% (active)
9,CCCCn1c(N)c(N(CC(C)C)C(=O)c2cnc(C)cn2)c(=O)[nH]c1=O,-2.8% (inactive)
10,O=C(c1ccc(Cl)c(S(=O)(=O)N2CCCCCC2)c1)N1CCN(c2ccc(O)cc2)CC1,-10.9% (inactive)
11,Cn1cnc(S(=O)(=O)N2C[C@@H](O)COC[C@@H]3O[C@H](CC(=O)NC4CCC4)CC[C@H]32)c1,3.76% (inactive)
12,O=C(Nn1c(SCc2ccc([N+](=O)[O-])cc2)nc2ccccc2c1=O)c1ccc(F)cc1,-1.43% (inactive)
13,O=C(COc1ccc(Br)cc1F)NCC1(N2CCCCC2)CCCCC1,-9.53% (inactive)
14,COC(=O)c1ccc2c(=O)n(CCN3CCOCC3)c(SCC(=O)Nc3cccc(OC)c3)nc2c1,-19.5% (inactive)
15,CN(c1ccccc1)c1nc(N)c([N+](=O)[O-])c(NCc2ccco2)n1,-23.7% (inactive)
16,O=C(NCc1ccccc1)c1cccc(NC(=O)C2CCCCC2)c1,-13.6% (inactive)
17,CC1=C(C(=O)N(C(C)C)C(C)C)CC(CC(=O)NCC2CCCCC2)C(=O)N1Cc1ccccc1 (stereo unspecified),-28.7% (inactive)
18,Cc1onc(C(=O)NCc2ccc(F)cc2)c1[N+](=O)[O-],10% (inactive)
19,Cn1c(=O)[nH]c2c(c(C(=O)O)nn2C)c1=O,-10.6% (inactive)

row,Structure (SMILES),activity change
1,COc1ccc2nc(/N=C(\N)NC(=O)Nc3ccccc3)nc(C)c2c1,-80.5% (active)
2,O=C(/C(=C/c1cccc(Cl)c1)c1nc2ccccc2[nH]1)c1ccccc1,-95.6% (active)
3,Nc1nc(CSc2nnnn2-c2ccccc2)nc(Nc2ccccc2)n1,-29.1% (inactive)
4,CCCCc1nc2ccc(F)cc2cc1C,8.78% (inactive)
5,OC[C@@H]1CN(Cc2ccc(Cl)cc2)C[C@H](n2cnc3c(NCc4ccncc4)ncnc32)O1,-7% (inactive)
6,Cc1nnc(NC(=O)c2ccc3nccnc3c2)s1,-17.3% (inactive)
7,CC(C)(C)OC(=O)CNC(=O)c1[nH]cnc1C(=O)N[C@@H](CCCCN)C(=O)OC(C)(C)C,-12.6% (inactive)
8,O=[N+]([O-])c1ccc(N/N=C/c2ccccc2)cc1,-59.6% (active)
9,CCCCCC1CCC(c2nnc(SCC(C)=O)o2)CC1 (stereo unspecified),0.218% (inactive)
10,Cc1ccc(C(=O)NC(C)C(c2cccs2)N2CCOCC2)cc1C (stereo unspecified),-9.25% (inactive)
11,COc1ccc(Oc2c(Cl)cnn(-c3ccccc3)c2=O)cc1,-118% (active)
12,c1ccc2c(NC3C4CC5CC(C4)CC3C5)nc(N3CCOCC3)nc2c1 (stereo unspecified),-79.7% (active)
13,CC(C)(C)CC(=O)Nc1nnc(SCC(=O)NCc2cccs2)s1,-5.2% (inactive)
14,CCOC(=O)[C@]12CCCC=C1N(CCC1=CCCCC1)C(=O)[C@H](CC(=O)N1CCOCC1)C2,12.3% (inactive)
15,CCCCc1ccc(NC(=O)NCc2cccnc2)cc1,-8.19% (inactive)
16,COc1ccc(N(C(=O)c2snc(C(N)=O)c2N)C(C(=O)NC2CCCC2)c2ccco2)cc1OC (stereo unspecified),37% (inactive)
17,CC1CN(Cc2ccco2)C(=S)N(c2ccccc2)C1=O (stereo unspecified),3.29% (inactive)
18,COCCN(CCOC)S(=O)(=O)c1ccc(/C(O)=C(\C#N)c2nc3ccccc3[nH]2)cc1,-11.3% (inactive)
19,O=C(NCCC1=CCCCC1)C1CCN(Cc2cnn(-c3ccccc3)c2-n2cccc2)CC1,-64.8% (active)

row,Structure (SMILES),activity change
1,Cn1ncc(Br)c1C(=O)NC1CCCC1,-17.3% (inactive)
2,CCC(c1nc2ccccc2[nH]1)n1c(=O)c(-c2cccs2)nc2ccccc21 (stereo unspecified),-20% (inactive)
3,CCOC(=O)C1=CCC2C(=O)N(Cc3ccccc3)C(=O)C12 (stereo unspecified),3.12% (inactive)
4,C=CCC1(CC=C)CCCN1C(=O)c1cc(COc2ccc(-n3cncn3)cc2)on1,-59.7% (active)
5,CCCN(CCC)CC(O)COc1ccccc1C(=O)Nc1ccccc1 (stereo unspecified),-6.43% (inactive)
6,Cc1ccc(S(=O)(=O)N2CCOCC2)cc1NC(=O)CSc1nnc(N)s1,18.9% (inactive)
7,COC(=O)[C@]12CCCCC=C1N(Cc1cccc3ccccc13)C(=O)[C@H](CC(=O)N1CCOCC1)C2,-7.21% (inactive)
8,COc1ccc(N(C)C(=O)CCS(=O)(=O)c2cccc3nsnc23)cc1,-11.5% (inactive)
9,CCOC(=O)C1CCCN(C(=O)c2ccc(C)c(F)c2)CC1 (stereo unspecified),13% (inactive)
10,Cc1cccc2cc(CN(Cc3cccs3)C(c3nnnn3C3CCCC3)C(C)C)c(=O)[nH]c12 (stereo unspecified),0% (inactive)
11,Cc1[nH]c(C)c(S(=O)(=O)N2CCC(C)CC2)c1C(=O)N1CCCC1,-16.2% (inactive)
12,CC(=O)Nc1ccc(NC(=O)C(C)OC(=O)c2ccccc2C(=O)c2ccc(Cl)c([N+](=O)[O-])c2)cc1 (stereo unspecified),-108% (active)
13,O=C(CCC1CCCN(C(=O)Cc2ccc(F)cc2)C1)N1CCN(c2ccccn2)CC1 (stereo unspecified),-15.7% (inactive)
14,C[C@H]1NS(=O)(=O)c2cc(Cl)ccc2O[C@@H]1c1ccccc1,51.9% (inactive)
15,Cc1ccc(C)c(NC(=S)NNC(=S)Nc2ccc(C(C)C)cc2)c1,-52.5% (active)
16,COc1ccc(C(=O)N(C)Cc2ccc(OC)c(OC)c2OC)cc1S(=O)(=O)N1CCOCC1,-8.15% (inactive)
17,COc1cc2c(cc1OC)CN(C(=O)c1ccc(S(=O)(=O)N3CCCCCC3)cc1)CC2,-4.82% (inactive)
18,O=C(OC1CC2CC1[C@H]1CCCCN1C2=O)N1CCOCC1 (stereo partly specified),7.59% (inactive)
